# Screens deposited in PubChem by National Center for Advancing Translational Sciences (NCATS).
# PLK1 PBD inh – inhibitors of human PLK1 polo-box domain binding | P53350 | Plk1 PBD binding of FITC phosphopeptide, fluorescence polarization | Potency, µM, for inactives: max response, negative = inhibition, usual class: inhibitors | 360,000 compounds, 2.8% hits | AID 720504; note: potency is the fitted concentration of half-maximal effect; series mostly up to about 57 µM; % is set by controls: 0 for no effect and ±100 for the full control effect; nearly all actives have a fitted effect of over 65% in size
# G9a block – G9a (human) methyltransferase inhibition; Q96KQ7; G9a H3K9 monomethylation, AlphaScreen, 2 h; Potency, µM (series often up to 102 µM), inactives show at the top dose activity, negative = inhibition, usual class: inhibitors; 350,000 compounds, 8.8% hits; AID 504332; note: potency is the fitted concentration of half-maximal effect; % is set by controls: 0 for no effect and ±100 for the full control effect; nearly all actives have a fitted effect of over 75% in size
#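 Signal arises when biotinylated H3K9 peptide, once monomethylated, bridges streptavidin donor and antibody-captured acceptor beads. Enzyme at 20 nM was preincubated 15 min with test compounds; peptide 500 nM and SAM 20 uM then reacted for 2 h.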
# BAZ2B block – inhibitors of human BAZ2B bromodomain; AlphaScreen BAZ2B-H3K14Ac peptide displacement; Potency, µM (top dose mostly 114 µM), for the others: top-dose activity change, negative = inhibition, usual class: inhibitors; 360,000 compounds, 4.4% hits; Q9UIF8; note: potency is the fitted concentration of half-maximal effect; % is set by controls: 0 for no effect and ±100 for the full control effect; nearly all actives have a fitted effect of over 60% in size
#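 Inhibition is scored as reduced AlphaScreen emission. The BAZ2B/b-H3(5-23)K14Ac complex (50 nM each) in PBS pH 7.4, 0.01% Tween-20 meets compound (up to 110 uM) for 30 min at RT before bead addition.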
# HP1b binding inh – inhibitors of HP1-beta chromodomain binding to methylated histone tails; 390,000 compounds, 0.56% hits; Potency, µM (highest dose often 114 µM), for inactives: at the top dose activity change, negative = inhibition, most hits filed as inhibitors; AlphaScreen HP1-beta / biotin-H3K9me3 peptide binding; note: potency is the fitted concentration of half-maximal effect; nearly all actives have a fitted effect of over 70% in size
#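 HP1-beta protein (50 nM final) preincubated 30 min at room temperature with biotinylated H3(1-18)K9me3 peptide (50 nM) in PBS pH 7.4, 0.01% Tween-20, then compound added for 30 min. AlphaScreen streptavidin donor/nickel chelate acceptor beads (10 ug/mL final), 30 min dark, luminescence read.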
# JMJD2A Tudor – JMJD2A Tudor domain (human) inhibition; O75164; AlphaScreen JMJD2A-Tudor / H3K4me3 peptide binding; Potency, µM (series often up to 114 µM), without a hit: at the top dose activity change, negative = inhibition, hits mostly inhibitors; 390,000 compounds, 4.4% hits; note: potency is the fitted concentration of half-maximal effect; % is set by controls: 0 for no effect and ±100 for the full control effect; nearly all actives have a fitted effect of over 50% in size
# Target sequence (O75164 whole entry, looked up, the tested form may be a part): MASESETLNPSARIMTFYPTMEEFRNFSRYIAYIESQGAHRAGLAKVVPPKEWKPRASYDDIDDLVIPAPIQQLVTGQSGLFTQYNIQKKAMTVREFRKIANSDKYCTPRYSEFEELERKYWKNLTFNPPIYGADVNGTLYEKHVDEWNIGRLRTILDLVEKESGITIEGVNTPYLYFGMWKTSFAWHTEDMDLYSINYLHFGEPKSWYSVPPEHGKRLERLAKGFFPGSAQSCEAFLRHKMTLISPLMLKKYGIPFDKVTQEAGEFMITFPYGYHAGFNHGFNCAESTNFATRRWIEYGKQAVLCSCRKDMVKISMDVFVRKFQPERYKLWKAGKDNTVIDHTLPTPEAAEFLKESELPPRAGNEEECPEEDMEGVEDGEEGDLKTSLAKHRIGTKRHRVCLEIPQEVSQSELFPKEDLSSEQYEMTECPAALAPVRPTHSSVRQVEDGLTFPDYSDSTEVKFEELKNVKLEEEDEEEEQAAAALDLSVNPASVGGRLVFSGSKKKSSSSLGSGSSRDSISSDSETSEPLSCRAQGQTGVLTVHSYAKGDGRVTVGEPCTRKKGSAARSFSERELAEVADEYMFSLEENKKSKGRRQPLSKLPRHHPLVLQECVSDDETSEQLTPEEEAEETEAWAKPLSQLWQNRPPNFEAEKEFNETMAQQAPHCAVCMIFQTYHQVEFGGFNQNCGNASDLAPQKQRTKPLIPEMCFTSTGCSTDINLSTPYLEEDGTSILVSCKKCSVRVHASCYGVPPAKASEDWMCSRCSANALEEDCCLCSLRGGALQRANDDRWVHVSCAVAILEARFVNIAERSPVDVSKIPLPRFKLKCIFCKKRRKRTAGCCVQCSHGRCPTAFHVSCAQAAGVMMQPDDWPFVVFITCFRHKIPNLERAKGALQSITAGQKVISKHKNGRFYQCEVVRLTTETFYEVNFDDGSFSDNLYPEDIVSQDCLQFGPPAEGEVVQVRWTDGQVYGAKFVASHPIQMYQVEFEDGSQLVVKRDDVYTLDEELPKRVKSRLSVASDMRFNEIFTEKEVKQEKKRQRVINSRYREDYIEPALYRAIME
# PI5P4Ka inh – inhibitors of human PI5P4K alpha | P48426 | PI5P4Kalpha enzyme, ADP-Glo luminescence, 60 min; hits give low values | max response, % | 330,000 compounds, 1.2% hits; active = max response of -50% or lower; inconclusive = between -30% and -50%; inactive = -30% or higher; note: value at the top dose of about 77 µM; % is set by controls: 0 for no effect and ±100 for the full control effect
#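 ADP-Glo luminescence end-point read after a 60 min room-temperature kinase reaction of PI5P4Kalpha plus substrate, initiated with ATP at 5 microM final. Buffer: 0.038 M HEPES pH 7.4, EGTA, 0.1% CHAPS, 5% DMSO.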
# Starred values were filed as active, the others as inactive; ? = inconclusive; · = not tested or not shown; [ ] = another dose, or the depositor's remark. This is a sample that favours compounds with a hit; in the whole collection about 12% have one here. Unless noted, calls come from the whole dose curve; as a rule, active = well fitted curve in the direction sought with a large enough effect; inconclusive = small, poorly fitted or top-dose-only effect, or another doubt; inactive = no such curve, though single readings can be large; an effect the other way counts as inactive or inconclusive.
SMILES,PLK1 PBD inh,G9a block,BAZ2B block,HP1b binding inh,JMJD2A Tudor,PI5P4Ka inh
CSCCC(NC(=O)c1cccc(C)c1)C(=O)Nc1sccc1C(N)=O (stereo unspecified),-9.9%,50.1µM*,-30.3%,16.6%,-16.8%,-11.7
Cc1cccc(C(=O)N2CCC(=O)N([C@H](COCc3cccc(Cl)c3)Cc3ccccc3)CC2)c1,6.7%,4.2%[59 µM],·,·,·,1.2
CCNc1ccc(Br)cc(C(=O)/C=C/c2ccc3c(c2)OCO3)c1=O,?,·,22.4µM*,20µM*,44.7µM*,?
CC(C)c1ccc(NC(=O)CNCC(c2ccccc2)N(C)C)cc1 (stereo unspecified),8.2%,35.5µM*,?,-13.7%,44.7µM*,-5.6
Cc1ccc(C)n1-c1ccc(C(=O)NC2CCN(Cc3ccccc3)CC2)cc1,-11.5%,-18.4%[59 µM],?,-5.8%,?,-0.4
CCOC(=O)c1[nH]c2c(c1-c1ccc(OC)cc1)C(=O)CC(c1ccc(OC)c(OC)c1)C2 (stereo unspecified),-10.3%,50.1µM*,?,62.0%,-29.6%,-9.5
C=CCn1c(C)cc(/C([O-])=C(/C(=S)Nc2ccc(OC(F)F)cc2)[n+]2ccc(N(C)C)cc2)c1C,-13.3%,39.8µM*,44.7µM*,?,?,2.2
CCOC(=O)c1c(-c2ccccc2)csc1NC(=O)CSc1nc(C)cc(C)n1,-2.4%,13.0%,1.7%,23.1%,-15.1%,-0.3
O=C(C[n+]1ccccc1)N/N=C/c1ccc(Cl)cc1,-1.9%,-0.6%[12.7 µM],50.1µM*,24.8%,?,-1.0
Cc1ccc(NC(=O)CCC(=O)NNC(=O)COc2ccc([N+](=O)[O-])cc2)c(C)c1,3.1%,30.2%[0.501 µM],-8.8%,37.5%,14.8%,-3.5
CCc1c(C)sc2c1CCN(C(=O)Nc1cc(C)ccc1C)C2c1ccc(OC)cc1 (stereo unspecified),·,0.5%[59 µM],-22.1%,20.9%,-12.3%,·
S=c1[nH]nc(CSc2nc3ccccc3s2)n1Cc1ccccc1,-23.8%,3.16µM*,-2.5%,31.5%,?,-7.1
Nc1c2c(=O)[nH]c(O)cc2nn1-c1ccccc1,-9.9%,·,·,4.1%[57 µM],-15.9%,-7.1
Cc1ccc(N2CC(C(=O)Nc3ccccc3C(=O)NC3CCCCC3)CC2=O)cc1C (stereo unspecified),-8.9%,·,·,-11.0%,20µM*,-2.0
COc1ccc(Cl)cc1NC(=O)C1CCN(C(=O)Nc2ccccc2)CC1,1.4%,1.6%[59 µM],-5.0%,55.8%,-2.0%,3.5
Cc1cc(C)c(OCC(=O)Nc2ccc(S(=O)(=O)N3CCCC3)cc2)c(C)c1,-6.9%,50.1µM*,9.2%,29.8%,-13.8%,4.1
Cn1c(=O)c2c(nc(N3CCCCCC3)n2Cc2cccc3ccccc23)n(C)c1=O,-19.1%,-17.3%,?,?,?,-0.3
CCC1=C/C(=C/N(C)c2ccccc2)C(=O)S1,?,25.1µM*,-8.1%,?,?,·
O=C(CSc1nccc(=O)[nH]1)c1c[nH]c2ccccc12,-0.4%,·,1.3%,49.4%,-4.3%,0.2
COc1ccc(CNCc2ccc(C)cc2)c(OC)c1,-0.7%,35.5µM*,56.2µM*,?,3.16µM*,-0.4
CCN(CC)c1ccc(NC(=O)Nc2cccc3ccccc23)cc1,0.8%,3.16µM*,?,-10.3%,-24.1%,3.9
O=C(CSc1n[nH]c(-c2cccnc2)n1)Nc1cccc(Cl)c1,1.2%,50.1µM*,2.3%,81.9%,-9.2%,2.4
O=C(CSc1nnc(-c2ccccc2O)o1)N1CCCCC1,-0.5%,10µM*,-31.1%,37.5%,-2.1%,-2.9
CCc1ccc(NC(=O)C(=O)NCC(c2cccnc2)N2CCN(Cc3ccccc3)CC2)cc1 (stereo unspecified),·,-2.7%[59 µM],2.3%,33.8%,-12.8%,·
COCCCN1C2=C(C(=O)CC(C)(C)C2)C(c2ccc(O)c(OC)c2)C2=C1CC(C)(C)CC2=O,3.2%,·,0.3%,29.2%,-6.8%,-0.7
SMILES,PLK1 PBD inh,G9a block,BAZ2B block,HP1b binding inh,JMJD2A Tudor,PI5P4Ka inh
COc1ccc2c(c1)-c1nc(NC(=O)c3cc(Cl)ccc3OC)sc1CC2,·,20µM*,-9.7%,21.2%,-18.2%,·
CNc1ccc(C(=O)c2ccccc2C(=O)O)cc1[N+](=O)[O-],-13.0%,-35.2%,-24.4%,28.1%,?,-1.2
CO[C@H]1C[C@@H]2CC[C@@H](C)[C@@](O)(O2)C(=O)C(=O)N2CCCC[C@H]2C(=O)O[C@H]([C@H](C)C[C@@H]2CC[C@@H](OCCO)[C@H](OC)C2)CC(=O)[C@H](C)/C=C(\C)[C@@H](O)[C@@H](OC)C(=O)[C@H](C)C[C@H](C)/C=C/C=C/C=C/1C,·,-37.8%[12.7 µM],·,·,·,·
COc1cc(CNCc2ccc(OC)cc2OC)cc(OC)c1,0.9%,5.5%[0.501 µM],?,3.2%,28.2µM*,-1.2
CCC1=NC(c2ccc(OC)c(OC)c2)N(O)C1(C)C (stereo unspecified),29.9µM*,-12.6%[59 µM],-2.7%,19.2%,?,-0.8
CC(=O)c1ccc(NC(=O)c2nc(-c3ccccc3)n(-c3ccccc3Cl)n2)cc1,·,-27.5%[59 µM],1.5%,37.0%,-4.3%,·
N#C/C(C(N)=O)=c1/ccc2c(c1)N1C3=C(CCCC3)CC3CCCCC31N=2 (stereo unspecified),-20.9%,3.98µM*,3.55µM*,10µM*,6.31µM*,25.5
COc1ccc(-n2c(Cc3cccn3C)nnc2SCC(=O)N2CCCc3ccccc32)cc1,-8.3%,44.7µM*,?,-12.9%,?,·
CCOc1cc(C2c3c(-c4ccccc4O)n[nH]c3C(=O)N2CCc2ccccc2)ccc1O (stereo unspecified),·,-0.4%[59 µM],?,34.4%,-19.1%,·
CN(C)c1ccc(C(CNC(=O)c2ccc(C(C)(C)C)cc2)N2CCOCC2)cc1 (stereo unspecified),·,11.2µM*,35.5µM*,-10.5%,?,·
COCCn1nnnc1C(c1ccc2ncccc2c1)N1CCN(c2ccccc2F)CC1 (stereo unspecified),-8.1%,8.91µM*,50.1µM*,30.9%,-25.2%,·
COc1ccccc1N1CCN(C(=O)COc2ccc(C)cc2Br)CC1,-2.3%,?,-32.1%,15.1%,-16.1%,-0.8
COc1ccc(C)cc1NC(=O)c1c(C(=O)Nc2cccc(C)c2C)sc2nc(C)cc(=O)n12,·,-11.4%[59 µM],-0.4%,-0.6%,-12.8%,·
Cc1cc(N2C(=O)C(O)=C(C(=O)c3ccco3)C2c2ccccc2F)no1 (stereo unspecified),-16.9%,79.4µM*,?,13.4%,-31.4%,3.1
